Among the data in PubChem BioAssay (NCI) are growth values, retold here.

Compounds without any hit were thinned out: in the full panel of roughly 83,000, 20% have a hit.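 The endpoint reported here, percent growth, reads 100 for growth as untreated, 0 for no net growth and -100 for all cells dead.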 Activity calls are given as the source filed them.

The test system of the assay is SK-MEL-5 melanoma. As to the kind of experiment: NCI-60 one-dose screen, 48 h (100 = growth as untreated, 0 = no growth, -100 = all killed). To be noted: 10 µM unless noted. Here is the method:
Growth inhibition of the SK-MEL-5 human tumor cell line is measured as a screen for anti-cancer activity. Cells are grown in 96 well plates and exposed to the test compound for 48 hours. Compounds are tested at a single concentration, which is 10^-5 M for most compounds. The reported endpoint is percent growth (GI% or GIPRCNT), where numbers from 0 - 100% represent growth inhibition, and numbers from -100% - 0 represent cell death. For example, a value of 40 represents 60% growth inhibition. A value of 0 means no net growth occurred over the course of the experiment. A value of -40 indicates 40% of cells at the beginning of the experiment died by the end of the experiment. A value of -100 means all cells are dead at the end of the experiment.
NCI-60 Human Tumor Cell Lines Screen was performed using the standard one-dose NCI protocol, which is described in more detail at https://dtp.cancer.gov/discovery_development/nci-60/default.htm.
Compounds with GIPRCNT values below 10 were considered active. Activity score was based on GIPRCNT using the following formula: […]
Score is 0 for GIPRCNT values of 100 or above, 50 for GIPRCNT values of 0, and 100 for GIPRCNT values of -100.
Turning to `COc1ccc2cc(C(C)C(=O)Nc3ccc(-c4n[nH]c(=S)n4C4CCCCC4)cc3)ccc2c1` (stereo not given), the growth was 67.5% (inactive).

For `O=C(CCN1C(=O)/C(=C/c2ccc(O)cc2)SC1=S)Nc1ccc(Cl)cc1`, the growth was 99.2% (inactive).

`NC[C@@H]1O[C@H](O[C@@H]2[C@@H](CO)OC(O[C@@H]3[C@@H](O)[C@H](N)C[C@H](N)[C@H]3OC3O[C@H](CN)[C@@H](O)[C@H](O)[C@H]3N)[C@@H]2O)[C@H](N)[C@@H](O)[C@@H]1O` (stereo not given in full): the growth was 106% (inactive).

In the case of `NCCNc1nc2ccccc2c2c(=O)c3cccc(F)c3sc12`, the growth is 88.2% (inactive).

`CCN1C(=O)N(CC)C2Nn3c(s/c(=C4\C(=O)Nc5ccccc54)c3=O)=NC21` (stereo not given): the growth is 41.6% (inactive).

Turning to `COc1cc(C(=O)c2cnc(-c3c[nH]c4cccc(C)c34)[nH]2)cc(OC)c1OC`, the growth was -30.7% (active).

As to `COc1cc(-c2nc3sccn3c2-c2ccnc(NCCCNS(=O)(=O)c3ccc(F)cc3)n2)ccc1F`, the growth is 40.7% (inactive).

As to `COc1ccc(-c2nc3sc(-c4ccccc4)cn3n2)cc1`, the growth is 34.4% (inactive).

Consider `O=C(N/N=C/[C@@H](O)[C@H](O)[C@H](O)CO)c1ccc(NC(=O)c2cccnc2)cc1`, for which the growth is 106% (inactive).

Turning to `CCCCCCCCCCCCCCCCCCOc1ccccc1CC(=O)OCC[N+](CC)(CC)CC`, the growth was -3.62% (active).

Regarding `CCC12CCC[N+]3([O-])CCC4(C(=Nc5ccccc54)C(O)(C(=O)OC)C1)C23` (stereo not given), the growth is 116% (inactive).

On to `CC(=O)OC[C@H]1OC(Sc2sc(C(=O)c3ccc(Br)cc3)c(N)c2-c2nc3ccccc3s2)[C@H](OC(C)=O)[C@@H](OC(C)=O)[C@H]1OC(C)=O` (stereo not given in full), for which the growth is 36.3% (inactive).

With `CN1CCN(c2ccc(-c3ccc4ncc(C#N)c(Nc5ccc(F)c(Cl)c5)c4c3)cc2)CC1`, the growth is 58.1% (inactive).

For the molecule `CCCCNC(=O)Oc1ccc(/C(=C(\C)c2ccc(Cl)cc2)c2ccc(OCCN3CCCCC3)cc2)cc1`, the growth is 74.2% (inactive).

On to `CCCCNc1nc(NN2C(=O)c3cccc4cccc(c34)C2=O)nc(-n2cnc3ccccc32)n1`, for which the growth was 75.6% (inactive).

Regarding `BrCCCc1n(Cc2ccc3ccccc3c2)c2ccccc2[n+]1Cc1ccc2ccccc2c1`, the growth is -95.3% (active).

Turning to `Cc1cccc(NCc2cn(-c3ccc(C(=O)O)cc3)nc2-c2ccc(C(=O)O)cc2)n1`, the growth was 103% (inactive).

Take `CC(=O)Oc1ccccc1C(=O)N=C1[Se]CCCN1C(=O)c1ccccc1OC(C)=O`: the growth is 74.8% (inactive).

Take `O=C1c2ccccc2NC(n2sc3ccccc3c2=O)N1c1ccccc1` (stereo not given): the growth is 105% (inactive).

In the case of `Cc1ncc(C(=O)Nc2ccc(CN3CCN(C)CC3)c(C(F)(F)F)c2)cc1C#Cc1ccc(N)nc1`, the growth was -100% (active).

For the molecule `Cc1cc(=O)oc2cc(OC(=O)CN3CCN(C)CC3)ccc12`, the growth was 101% (inactive).

Consider `CCc1ccccc1-n1c(N)c(C#N)c(-c2ccc(Cl)cc2)c(C#N)c1=O`, for which the growth was 106% (inactive).

Regarding `COc1cc(C2CC(c3ccc(SC)cc3)=NN2C(C)=O)cc(OC)c1OC` (stereo not given), the growth is 70.2% (inactive).

With `Cc1cc2nc3cc(C)c(N)cc3[n+](-c3ccccc3)c2cc1N`, the growth was 20.7% (inactive).

Turning to `Cc1ccc(C(=O)N/N=C/c2cccc(Oc3ccccc3)c2)cn1`, the growth is 47.4% (inactive).

In the case of `O=C(Nc1nc2ccc(F)cc2s1)c1cccnc1Nc1ccc(Cl)cc1Cl`, the growth was -2.74% (active).

For `O=C(CCOCCNC(=O)COc1ccc2c(c1)OCC(c1ccc(F)cc1)C2=O)NCCCC(O)(P(=O)(O)O)P(=O)(O)O` (stereo not given), the growth is 101% (inactive).

Turning to `NC(=O)C1(Nc2ccc(Br)cc2)CCCC1`, the growth was 103% (inactive).

Turning to `COC(=O)c1ccc2[nH]c(O)c(C(=Nc3ccc(N(C)C(=O)CN4CCN(C)CC4)cc3)c3ccccc3)c2c1`, the growth was 38.3% (inactive).

In the case of `COc1ccc(C2C(C#N)=C(N)Oc3c2sc2c(C)cccc32)cc1` (stereo not given), the growth is 29% (inactive).

For the molecule `Cc1nc2cnc(N)c(C#Cc3cncc(C(=O)Nc4ccc(CN5CCN(C)CC5)c(C(F)(F)F)c4)c3)c2nc1C`, the growth is 26.6% (inactive).

For the molecule `O=C(O)CCC/C=C\C[C@H]1C=CC(=O)/C1=C/C[C@@H](O)CCc1cccc(C(F)(F)F)c1`, the growth was -85.9% (active).

As for `Cc1ccc(C(=O)N/N=C/c2cccc([N+](=O)[O-])c2)cn1`, the growth is 98.9% (inactive).

Regarding `COc1ccn2c(C(C)=O)cc(C(=O)c3ccc4c(c3)Sc3ccccc3N4)c2c1`, the growth is -39.7% (active).

As to `CCC(C)(c1cc(C(C)(C)C)c(O)c(C(C)(C)C)c1)c1cc(C(C)(C)C)c(O)c(C(C)(C)C)c1`, the growth was 100% (inactive).

For `COc1cc(C(=O)/C=C/c2ccc(OCCCCCC[P+](c3ccccc3)(c3ccccc3)c3ccccc3)cc2)cc(OC)c1OC`, the growth is -100% (active).

As for `COc1cccc(/C=C2\C=C(c3ccccc3)N(Cc3ccccc3)C2=O)c1`, the growth was 34.8% (inactive).

For `CCOC(=O)c1c2c(n(-c3ccc(C#N)cc3)c1-c1ccccc1)C=CCC2`, the growth was 92.8% (inactive).

For `COc1ccc(-n2c(N)c(-c3nc4ccccc4[nH]3)cc(C#N)c2=O)cc1`, the growth is 90.9% (inactive).

Regarding `Cc1nc2ccccc2c(/C=C/c2ccc(Cl)cc2)c1C(=O)/C=C/c1ccc(C(F)(F)F)cc1`, the growth was -94.6% (active).
